# Assay outcomes as filed in PubChem BioAssay.
# PNC inhibitor: inhibitors of perinucleolar compartment assembly; AID 2417; 140,000 tested, 3.1% active; activity change (PNC), negative = inhibition, % at 10 µM; PC3M PTB-GFP, PNC prevalence imaging, 16 h; active compounds read low;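 active = readout at or below -70, meaning at least 70% loss of cells showing the perinucleolar compartment, a nuclear body marking cancer cells; inconclusive = readout between -30 and a set limit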
#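 PC3M cells stably expressing PTB-GFP, 750–1000 cells/well, treated 16 h at 37 °C with compound (23 nl of library stock), in duplicate. After paraformaldehyde fixation and Hoechst stain, imaged at 20x; PNC prevalence scored by image analysis.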
# 12-hLO inh: inhibitors of human 12-lipoxygenase (ALOX12); P18054; purified 12-hLO, xylenol orange hydroperoxide absorbance; Potency, µM (doses to about 57.1 µM), most hits filed as inhibitors; 150,000 tested, 0.12% active; active = well fitted inhibition curve with a large enough effect; inconclusive = small, poorly fitted or top-dose-only effect; also: nearly all actives have a fitted effect of over 55% in size
#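 Purified human 12hLO (150 nM), preincubated 15 min with compound, then 40 uM arachidonic acid for 30 min, room temperature, Hepes pH 7.0 with 0.01% Triton X-100. Hydroperoxide detected by ferrous iron/xylenol orange; 573/405 nm absorbance ratio gives reaction progress.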
# HPGD block: inhibitors of human 15-hydroxyprostaglandin dehydrogenase (HPGD). P15428. purified HPGD, NADH fluorescence kinetic, PGE2 substrate. Potency, µM, usual class: inhibitors. 150,000 tested, 4.3% active. AID 894
#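 NADH formation kinetics: reaction with 30 uM PGE2 and 1 mM NAD+ (final), 20 nM enzyme, Tris-HCl pH 8 with Tween 20, after 15 min compound preincubation at room temperature. Fluorescence change, last versus first of five reads.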
# Lamin A splicing: LMNA splicing modulation | HeLa LMNA splicing GFP/RFP minigene ratio, 48 h | Potency, µM (series often up to 46.1 µM), most hits filed as inhibitors | 200,000 tested, 0.01% active | AID 1487; active = well fitted inhibition curve with a large enough effect in the signal ratio, with a control signal flat, not every such curve was filed as active; inconclusive = small, poorly fitted or top-dose-only effect, or effect the other way, or a change in a side signal; the % refers to the signal ratio
#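 S3 HeLa stable clones carrying a lamin A-EGFP splicing minigene plus DsRed2 were seeded at 600 cells/well in Opti-MEM with 2% FBS, pin-dosed and incubated 48 h at 37°C. Acumen cytometry (488 nm) gave the GFP/RFP total-intensity ratio.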
# ALDH1A1 block: ALDH1A1 (human) enzyme inhibition; P00352; Purified ALDH1A1, NADH fluorescence, propionaldehyde substrate; Potency, µM (titrated, usually from 75.3 µM), usual class: inhibitors; 220,000 tested, 7.3% active
# Target sequence (P00352 whole entry, looked up): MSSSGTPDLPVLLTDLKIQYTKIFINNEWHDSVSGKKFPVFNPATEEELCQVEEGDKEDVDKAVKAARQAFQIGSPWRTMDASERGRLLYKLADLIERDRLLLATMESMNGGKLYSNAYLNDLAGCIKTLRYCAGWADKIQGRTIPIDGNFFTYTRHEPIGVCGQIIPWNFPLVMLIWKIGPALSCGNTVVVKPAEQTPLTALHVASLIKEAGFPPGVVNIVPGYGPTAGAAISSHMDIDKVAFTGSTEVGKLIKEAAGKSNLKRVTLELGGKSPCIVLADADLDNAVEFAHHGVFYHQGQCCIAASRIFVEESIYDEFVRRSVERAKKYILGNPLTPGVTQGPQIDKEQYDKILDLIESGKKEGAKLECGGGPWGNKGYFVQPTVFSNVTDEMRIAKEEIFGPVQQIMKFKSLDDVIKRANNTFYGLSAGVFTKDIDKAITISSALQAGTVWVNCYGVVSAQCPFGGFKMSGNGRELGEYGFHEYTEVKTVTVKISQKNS
# Numbers stand for hits; – = inactive; ? = inconclusive; · = not tested or not shown; [ ] = dose if it differs, or a comment. Shown are actives, neighbours in structure and some others; about 10% of the full set was active somewhere. Unless noted, calls follow the shape of the dose curve; as a rule, active = well fitted inhibition curve with a large enough effect (not every such curve was filed as active); inconclusive = small, poorly fitted or top-dose-only effect, or another doubt; inactive = no such curve, though single readings can be large or run the other way.
SMILES,PNC inhibitor,12-hLO inh,HPGD block,Lamin A splicing,ALDH1A1 block
O=C(CN1CCSC1=NCc1ccccc1)c1ccc(Cl)c(Cl)c1,–,–,–,–,13µM
O=C(CNC1CCCCCC1)c1cccs1,–,–,?,–,5.97µM
Cc1ccccc1C(=O)NNC(=O)c1ccc(F)cc1,–,–,–,–,–
Cc1cc(C)c(C)c(S(=O)(=O)N2CCN(c3ccc(O)cc3)CC2)c1C,·,·,·,?,22.4µM
NC(=S)N/N=C/c1ccccc1OCCSc1ccc(Cl)cc1,–,–,35µM,?,–
COc1ccc(CNC(=O)C/C(C)=N/NC(=O)Cc2ccc(OC)cc2)cc1,–,–,–,–,–
Cc1ccnc(NC(=O)C2CCC(CNc3c(N4CCCC4)c(=O)c3=O)CC2)c1 (configuration not stated),–,–,–,–,–
CCOC(=O)N1CCN(CC(O)c2ccc3c(c2)CCN3)CC1 (configuration not stated),–,–,·,–,18µM
CC1CCN(c2cc(C#N)c(C#N)cc2[N+](=O)[O-])CC1,–,–,–,–,–
COc1ccc(C(=O)CSc2nnc(-c3ccco3)c(-c3ccco3)n2)cc1,·,·,·,–,3.98µM
O=Cc1cn(CC(=O)N2CCCc3ccccc32)c2ccccc12,-100.0,–,–,?,?
CCOC(=O)C1=C(CC)Nc2ccccc2N=C1NC(=O)Nc1ccc(Cl)c(Cl)c1,–,–,–,?,–
Cn1nnnc1SCC(=O)Nc1c(Cl)cccc1Cl,–,–,22µM,–,–
COc1cc(NC(=S)Nc2cccc(Cl)c2Cl)c(OC)cc1Cl,–,–,·,–,–
CC[N+](CC)(CC)CC[C@](O)(c1ccccc1)C1CCCCC1,·,–,–,?,–
Cc1ccc2[nH]c3c(=O)n(CC(=O)N4CCCC(C)C4)ncc3c2c1 (configuration not stated),·,·,·,–,·
Cc1ccc(CN=C2NC(=O)C(CC(=O)NCCc3ccccc3)S2)cc1 (configuration not stated),·,·,·,–,?
Oc1ccccc1C(=S)N1CCN(c2cccc(Cl)c2)CC1,·,·,·,–,10µM
COc1cccc(N2C(=O)C3CCCN3C2c2ccc(Cl)cc2)c1 (configuration not stated),?,–,–,–,–
CCC(NC(=O)C1CCC1)c1ccccc1 (configuration not stated),-100,–,–,–,–
CC(C)Cn1c(SCc2nnc(-c3cccs3)o2)nc(O)cc1=O,–,–,16µM,–,–
COc1ccc(-n2c(Cc3cccn3C)nnc2SCC(=O)Nc2ccccc2)cc1,?,–,–,–,14µM
CCCn1c2ccccc2c2cnn(CC(=O)NCCCN(Cc3ccccc3)C(C)C)c(=O)c21,·,·,·,–,·
CCC(=O)Nc1cccc(NC(=S)NC(=O)c2cccc(C)c2)c1,–,?,–,–,25µM
Cc1nn(-c2ccccc2)c(N)c1C(O)(C(F)(F)F)C(F)(F)F,–,–,–,–,–
SMILES,PNC inhibitor,12-hLO inh,HPGD block,Lamin A splicing,ALDH1A1 block
O=C(COc1ccccc1)Nc1ccc2nc(SCCOc3ccccc3)sc2c1,·,·,·,–,·
CSc1nc(-c2ccco2)nn1S(=O)(=O)c1ccccc1,?,–,14µM,–,14µM
COc1ccc(Cn2nnnc2C(c2cc3cc(C)ccc3[nH]c2=O)N2CCOCC2)cc1 (configuration not stated),?,–,?,–,?
COC(=O)c1sccc1NC(=O)c1cccnc1,?,–,28µM,–,–
COC(=O)[C@@]1(Cc2ccc(F)cc2)[C@H]2c3cc(C(=O)N(C)C)n(Cc4ccc(C)o4)c3C[C@H]2CN1C(=O)c1ccccc1,·,–,17.8µM,·,–
O=c1cnc2cnc(Oc3cccc(Cl)c3)nc2n1C[C@H]1CCCO1,·,·,·,–,?
OCC(O)CN1CCN(c2ccccc2)CC1 (configuration not stated),–,–,–,–,–
COC(=O)c1[nH]c2c(c1C)C(=O)CC(c1cccs1)C2 (configuration not stated),-85,–,–,–,–
COC(CNC(=O)c1ccc(Cn2c(=S)[nH]c3cc4c(cc3c2=O)OCO4)cc1)OC,–,–,·,–,–
CCCS(=O)(=O)c1c(S(=O)(=O)CCC)c2c3ccccc3ccn2c1C(=O)OC,-105,–,?,–,?
COc1ccc(OC)c(S(=O)(=O)N2CCN(Cc3nc4ccc(C)cc4o3)CC2)c1,·,·,·,–,·
CC(C)C(C)NC(=O)CSc1nc2scc(-c3ccco3)c2c(=O)n1-c1ccccc1 (configuration not stated),–,?,?,–,7.9µM
Cc1ccc(S(=O)(=O)n2nc(-c3ccco3)nc2SCc2ccccc2)cc1,?,–,25µM,–,22µM
Cc1cc(C)nc(-n2nc(C)cc2NC(=O)c2ccc(S(=O)(=O)N3CCOCC3)cc2)n1,·,·,·,·,–
CC(C)Nc1nnc(SCC(=O)NCc2ccc3c(c2)OCO3)s1,·,·,·,?,18µM
Cc1[nH]n(-c2ccccc2)c(=O)c1C(c1ccc(C(=O)O)cc1)c1c(C)[nH]n(-c2ccccc2)c1=O,–,–,?,–,?
CC(NC(=O)c1ccc(Br)cc1)c1ccccc1 (configuration not stated),–,–,–,?,11µM
Cc1cc(N)c2ccccc2[n+]1CCCCCCCCCC[n+]1c(C)cc(N)c2ccccc21,·,–,–,?,–
CCNc1nc(NCC)nc(N(n2cnnc2)S(=O)(=O)c2ccc(C)cc2)n1,–,–,–,–,?
